Laboratory results published in PubChem BioAssay AID1159580 (chemical genetic matrix, 2015).
Among all 5,500 compounds or so, about 2,000 (36%) were called active. Inconclusive results (about 18%) are left out. No stated cut-off is given here; in the data, active means normalized growth mostly below about 0.91 (no sharp cut-off); inconclusive means no clear call, values can overlap the other calls; inactive means mostly above about 0.92. This is one part of the list.

Assay: chemical genetic growth profiling, strain panel (AID 1159580);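 further: tested at 20 µM; growth read once vehicle control cultures reached saturation at 30 °C; 1 = growth at the plate median or of vehicle wells; lower values mean less growth of the strain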
Details: growth OD

Measured: normalized growth

CC(=O)Nc1cccc(O)c1
inactive: S. cerevisiae deletion strains, locus YJL187C, strain SWE1, active compounds read low 1.02 | S. cerevisiae deletion strains, locus YJR043C, strain POL32, active compounds read low 0.999 | S. cerevisiae deletion strains, locus YJR075W, strain HOC1, active compounds read low 1.01 | S. cerevisiae deletion strains, locus YKL009W, strain mrt4, active compounds read low 0.973 | S. cerevisiae deletion strains, locus YKL068W, active compounds read low 0.989 | S. cerevisiae deletion strains, locus YKL085W, strain MDH1 (second series), active compounds read low 1.01 | S. cerevisiae deletion strains, locus YKL085W, strain MDH1, active compounds read low 1.01 | S. cerevisiae deletion strains, locus YKL160W, strain elf1, active compounds read low 1.05 | S. cerevisiae deletion strains, locus YKL190W, strain CNB1, active compounds read low 1 | S. cerevisiae deletion strains, locus YKR001C, strain vps1, active compounds read low 0.991 | S. cerevisiae deletion strains, locus YKR026C, strain gcn3, active compounds read low 1.01 | S. cerevisiae deletion strains, locus YKR091W, strain srl3, active compounds read low 1.01 | S. cerevisiae deletion strains, locus YLL001W, strain dnm1, active compounds read low 0.995 | S. cerevisiae deletion strains, locus YLL026W, active compounds read low 1.03 | S. cerevisiae deletion strains, locus YLL041C, strain sdh2, active compounds read low 1.03 | S. cerevisiae deletion strains, locus YLR027C, strain aat2, active compounds read low 1.01 | S. cerevisiae deletion strains, locus YLR039C, strain RIC1, active compounds read low 1 | S. cerevisiae deletion strains, locus YLR058C, strain SHM2, active compounds read low 1.01 | S. cerevisiae deletion strains, locus YLR102C, strain apc9, active compounds read low 1.01 | S. cerevisiae deletion strains, locus YLR221C, strain rsa3, active compounds read low 0.972 | S. cerevisiae deletion strains, locus YLR258W, strain gsy2, active compounds read low 1.04 | S. cerevisiae deletion strains, locus YLR262C, strain YPT6 (second series), active compounds read low 1.01 | S. cerevisiae deletion strains, locus YLR262C, strain YPT6, active compounds read low 1.02 | S. cerevisiae deletion strains, locus YLR268W, strain sec22, active compounds read low 0.986 | S. cerevisiae deletion strains, locus YLR320W, strain mms22, active compounds read low 0.957 | S. cerevisiae deletion strains, locus YLR330W, strain CHS5, active compounds read low 1.01 | S. cerevisiae deletion strains, locus YLR342W, strain FKS1 (second series), active compounds read low 1 | S. cerevisiae deletion strains, locus YLR342W, strain FKS1, active compounds read low 1.04 | S. cerevisiae deletion strains, locus YLR357W, strain rsc2, active compounds read low 1.04 | S. cerevisiae deletion strains, locus YLR370C, strain arc18, active compounds read low 1.03 | S. cerevisiae deletion strains, locus YLR371W, strain rom2, active compounds read low 0.999 | S. cerevisiae deletion strains, locus YLR384C, strain iki3, active compounds read low 1.02 | S. cerevisiae deletion strains, locus YLR418C, strain cdc73, active compounds read low 0.996 | S. cerevisiae deletion strains, locus YML016C, strain PPZ1, active compounds read low 1.01 | S. cerevisiae deletion strains, locus YML032C, strain rad52, active compounds read low 0.995 | S. cerevisiae deletion strains, locus YML120C, strain ndi1, active compounds read low 0.972 | S. cerevisiae deletion strains, locus YML124C, strain tub3, active compounds read low 0.986 | S. cerevisiae deletion strains, locus YMR058W, strain fet3, active compounds read low 1.02 | S. cerevisiae deletion strains, locus YMR078C, strain ctf18, active compounds read low 0.989 | S. cerevisiae deletion strains, locus YMR125W, strain sto1, active compounds read low 1.03 | S. cerevisiae deletion strains, locus YMR129W, active compounds read low 0.998 | S. cerevisiae deletion strains, locus YMR205C, strain PFK2, active compounds read low 0.991 | S. cerevisiae deletion strains, locus YMR223W, strain ubp8, active compounds read low 1 | S. cerevisiae deletion strains, locus YMR231W, strain pep5, active compounds read low 1 | S. cerevisiae deletion strains, locus YMR263W, strain SAP30, active compounds read low 1.01 | S. cerevisiae deletion strains, locus YMR307W, strain GAS1, active compounds read low 1 | S. cerevisiae deletion strains, locus YNL067W, strain RPL9B, active compounds read low 1.01 | S. cerevisiae deletion strains, locus YNL071W, strain lat1, active compounds read low 1.01 | S. cerevisiae deletion strains, locus YNL153C, strain GIM3, active compounds read low 1.02 | S. cerevisiae deletion strains, locus YNL209W, strain ssb2, active compounds read low 1.02 | S. cerevisiae deletion strains, locus YNL233W, strain BNI4, active compounds read low 1.02 | S. cerevisiae deletion strains, locus YNL248C, strain rpa49, active compounds read low 1.07 | S. cerevisiae deletion strains, locus YNL250W, strain rad50, active compounds read low 0.995 | S. cerevisiae deletion strains, locus YNL271C, strain bni1, active compounds read low 0.993 | S. cerevisiae deletion strains, locus YNL298W, strain CLA4, active compounds read low 0.978 | S. cerevisiae deletion strains, locus YNL307C, strain MCK1, active compounds read low 1.01 | S. cerevisiae deletion strains, locus YNL322C, strain KRE1 (second series), active compounds read low 1.05 | S. cerevisiae deletion strains, locus YNL322C, strain KRE1, active compounds read low 1 | S. cerevisiae deletion strains, locus YNR049C, strain mso1, active compounds read low 1.01 | S. cerevisiae deletion strains, locus YNR052C, strain pop2, active compounds read low 1 | S. cerevisiae deletion strains, locus YOL006C, strain TOP1, active compounds read low 1.03 | S. cerevisiae deletion strains, locus YOL012C, strain htz1 0.695 | S. cerevisiae deletion strains, locus YOL147C, strain pex11, active compounds read low 0.99 | S. cerevisiae deletion strains, locus YOR001W, strain rrp6, active compounds read low 0.952 | S. cerevisiae deletion strains, locus YOR061W, strain CKA2, active compounds read low 1 | S. cerevisiae deletion strains, locus YOR069W, strain VPS5, active compounds read low 1 | S. cerevisiae deletion strains, locus YOR070C, strain gyp1, active compounds read low 1.02 | S. cerevisiae deletion strains, locus YOR080W, strain dia2, active compounds read low 1.02 | S. cerevisiae deletion strains, locus YOR083W, strain WHI5, active compounds read low 0.997 | S. cerevisiae deletion strains, locus YOR106W, strain vam3, active compounds read low 1.05 | S. cerevisiae deletion strains, locus YOR136W, strain idh2, active compounds read low 0.995 | S. cerevisiae deletion strains, locus YOR144C, strain elg1, active compounds read low 0.993 | S. cerevisiae deletion strains, locus YOR184W, strain ser1, active compounds read low 1 | S. cerevisiae deletion strains, locus YOR265W, strain rbl2, active compounds read low 1.01 | S. cerevisiae deletion strains, locus YOR270C, strain vph1, active compounds read low 1.05 | S. cerevisiae deletion strains, locus YOR290C, strain snf2, active compounds read low 1.05 | S. cerevisiae deletion strains, locus YOR316C, strain cot1, active compounds read low 0.991 | S. cerevisiae deletion strains, locus YPL051W, strain arl3, active compounds read low 1.04 | S. cerevisiae deletion strains, locus YPL055C, strain LGE1, active compounds read low 1.01 | S. cerevisiae deletion strains, locus YPL078C, strain atp4, active compounds read low 1.04 | S. cerevisiae deletion strains, locus YPL106C, strain sse1, active compounds read low 1.01 | S. cerevisiae deletion strains, locus YPL240C, strain hsp82, active compounds read low 1.01 | S. cerevisiae deletion strains, locus YPR119W, strain clb2, active compounds read low 1 | S. cerevisiae deletion strains, locus YPR141C, strain kar3, active compounds read low 0.98 | S. cerevisiae deletion strains, locus YPR163C, strain tif3, active compounds read low 0.988 | S. cerevisiae deletion strains, locus YPR167C, strain met16, active compounds read low 0.997 | S. cerevisiae deletion strains, strain wtn01, active compounds read low 0.995 | S. cerevisiae strains, strain wild type, active compounds read low 1.01
